Measured values from PubChem BioAssay (NCATS).
Unmarked numbers belong to inactive results. Results filed as inconclusive are left out. A call without a number means that no potency is given here. Calls of active or inactive are those of the source. Calls follow the shape of the dose curve; as a rule, active = well fitted curve in the direction sought with a large enough effect; inconclusive = small, poorly fitted or top-dose-only effect, or another doubt; inactive = no such curve, though single readings can be large; an effect the other way counts as inactive or inconclusive.

Columns and labels:
[1] = biological target: Glutathione peroxidase 1 (Homo sapiens) (UniProt P07203); assay: Primary qHTS Assay for Inhibitors of Recombinant Selenoprotein Glutathione Peroxidase 1 (GPX1) (AID 1845191); also: nearly all actives have a fitted effect of over 65% in size
Sequence of Glutathione peroxidase 1 (Homo sapiens) (P07203 whole entry, looked up): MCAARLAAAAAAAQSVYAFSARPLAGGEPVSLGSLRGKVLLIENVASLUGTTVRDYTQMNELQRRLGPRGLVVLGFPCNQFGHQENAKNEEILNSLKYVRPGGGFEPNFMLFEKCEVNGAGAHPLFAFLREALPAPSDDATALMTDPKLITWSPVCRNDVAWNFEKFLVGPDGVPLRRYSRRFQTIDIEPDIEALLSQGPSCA
How it was run: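 GR-coupled readout: NADPH consumption tracked by fluorescence, ex 340/em 450 nm, at t=0 and after 15 min at RT. Final mix 10 nM GPX1, 1 mM GSH, 0.5 mM CHP, 0.5 mM NADPH, 100 nM GR, 0.01% BSA, following 30 min enzyme–compound preincubation.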

[2] = biological target: Phospholipid hydroperoxide glutathione peroxidase GPX4 (Homo sapiens) (UniProt P36969); assay: Primary qHTS Assay for Inhibitors of Recombinant Selenoprotein Glutathione Peroxidase 4 (GPX4) (AID 1845192); also: nearly all actives have a fitted effect of over 65% in size; as to activity change, negative = inhibition: series mostly up to about 50 µM
Sequence of Phospholipid hydroperoxide glutathione peroxidase GPX4 (Homo sapiens) (P36969 whole entry, looked up): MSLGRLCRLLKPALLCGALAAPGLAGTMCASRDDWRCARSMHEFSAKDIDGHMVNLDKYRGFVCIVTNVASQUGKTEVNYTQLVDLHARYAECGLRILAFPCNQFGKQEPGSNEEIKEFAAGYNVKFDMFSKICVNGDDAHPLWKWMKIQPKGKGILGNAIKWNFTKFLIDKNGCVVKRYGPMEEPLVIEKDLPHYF
How it was run: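 Steps: GPX4 plus compound, 30 min RT; add GR/GSH/NADPH master mix; start with cumene hydroperoxide; read 340/450 nm fluorescence at 0 and 15 min. Finals were 200 nM GPX4, 1 mM GSH, 0.5 mM CHP, 0.5 mM NADPH, 100 nM GR.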

[3] = biological target: Luciferin 4-monooxygenase (Photinus pyralis) (UniProt P08659); assay: Primary firefly luciferase (FLuc) qHTS assay for identification of artifact compounds. (AID 1845220); also: nearly all actives have a fitted effect of over 60% in size; as to activity change, negative = inhibition: series mostly up to about 54 µM
How it was run: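 D-luciferin and ATP (10 uM each, final) in Tris acetate buffer pH 7.6 were incubated with compounds for 15 min at room temperature. The reaction was started with 10 nM Photinus pyralis luciferase and luminescence read after 5 min. Percent inhibition was fitted to a 4-parameter Hill equation.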

[4] = Primary fluorescence-based thiol-reactive (MSTI) qHTS assay for identification of artifact compounds. (AID 1845221); also: nearly all actives have a fitted effect of over 65% in size; also: potency is read from the fitted curve at half-maximal effect;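 as to activity change, negative = thiol reactive: series mostly up to about 54 µM; thiol-reactive compounds lower the probe fluorescence signal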
How it was run: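 Probe: MSTI 4 uM, PBS pH 7.4, 2% DMSO. Incubation 1 h, RT, light-protected. Readout fluorescence 525/598 nm.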

[5] = system: Nanoluciferase (engineered Oplophorus gracilirostris luciferase); assay: Primary Nanoluciferase (NLuc) qHTS assay for identification of artifact compounds. (AID 1845222); also: series mostly up to about 54 µM
How it was run: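 Diluted conditioned medium from NLuc-expressing S16 cells treated with compounds for 15 min at room temperature, then Nano-Glo substrate added; luminescence read after 5 min. Percent inhibition versus no-enzyme and DMSO controls fitted to 4-parameter Hill equation.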

[6] = Primary redox qHTS assay for identification of artifact compounds. (AID 1845223)
How it was run: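 Redox-cycling detection via DTT (250 uM final) oxidation coupled to Amplex Red (25 uM)/HRP (250 mU/mL) in HBSS. 15 min preincubation plus 30 min after DTT, room temperature. Ex/Em 525/598 nm; 4-parameter Hill fit against DMSO and 10 uM DA3003.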

C/C=C/c1cc(OC)c2c(c1)[C@@H](C)[C@@H](c1ccc(O)c(OC)c1)O2
Potency [1]: inactive | Potency [2]: inactive | Potency [3]: inactive | Potency [4]: inactive | Potency [5]: inactive | Potency [6]: inactive

COc1cc(NC(=O)Nc2cccc(CNC(=O)O[C@H]3CCOC3)c2)ccc1-c1cnco1
Potency [1]: inactive | Potency [2]: inactive | Potency [3]: inactive | Potency [4]: inactive | Potency [5]: inactive | Potency [6]: inactive

CCOc1cc(C)c(Cl)cc1S(=O)(=O)n1cnc2ccccc21
Potency [1]: inactive | Potency [2]: inactive | Potency [3]: inactive | Potency [4]: inactive | Potency [5]: inactive | Potency [6]: inactive

C=CC(C)(O)CC/C=C(\C)C(=O)OC1C(O)C(CO)OC(OC(=O)C23CCC(C)(C)CC2C2=CCC4C5(C)CCC(OC6OC(COC7OCC(OC(C)=O)C(O)C7OC7OC(COC(C)=O)C(O)C(O)C7O)C(O)C(O)C6O)C(C)(C)C5CCC4(C)C2(C)C(O)C3O)C1OC1OCC(OC2OCC(O)C(OC3OCC(O)C(O)C3O)C2O)C(O)C1O (stereo not drawn)
outcome [1]: inactive [at 9.52 µM] | outcome [2]: inactive [at 9.73 µM] | activity change, negative = inhibition [3]: 0.903% [at 6.45 µM] | activity change, negative = thiol reactive [4]: 213% [at 6.41 µM] | activity, negative = inhibition [5]: 2.81% [at 6.45 µM] | redox activity (% of DA3003) [6]: -2.76% [at 6.41 µM]

COC(=O)[C@@]1(c2ccc(C)cc2)C[C@H]1CN1CCC(O)(c2ccccc2)CC1
Potency [1]: inactive | Potency [2]: inactive | Potency [3]: inactive | Potency [4]: inactive | Potency [5]: inactive | Potency [6]: inactive

CC1=C(C)C(=O)OC(C(C)C2CCC3C4C5OC5C5(O)CC(OC6OC(CO)C(OC7OC(C)C(O)C(O)C7O)C(O)C6O)CC(O)C5(C)C4CCC23C)C1 (stereo not drawn)
Potency [1]: inactive | Potency [2]: inactive | Potency [3]: inactive | Potency [4]: inactive | Potency [5]: inactive | Potency [6]: inactive

CC1CC(C(O)C(C)(C)O)OC2CC3(C)C4(C)CCC5C(C)(C)C(=O)CCC5(C)C4CCC3(O)C12O (stereo not drawn)
Potency [1]: inactive | Potency [2]: inactive | Potency [3]: inactive | Potency [4]: inactive | Potency [5]: inactive | Potency [6]: inactive

CC1(C)CC[C@]2(C(=O)O)CC[C@]3(C)C(=CCC4[C@@]5(C)CC[C@H](O[C@@H]6O[C@H](C(=O)O)[C@@H](O[C@@H]7OC[C@@H](O)[C@H](O)[C@H]7O)[C@H](O)[C@H]6O)C(C)(C)C5CC[C@]43C)C2C1O (stereo partly drawn)
Potency [1]: inactive | Potency [2]: inactive | Potency [3]: inactive | Potency [4]: inactive | Potency [5]: inactive | Potency [6]: inactive

O=C(O)c1cccc(S(=O)(=O)N2CCc3ccccc3C2)c1
Potency [1]: inactive | Potency [2]: inactive | Potency [3]: inactive | Potency [4]: inactive | Potency [5]: inactive | Potency [6]: inactive

C=C1C[C@]23C[C@H]1CC[C@H]2[C@@]1(C)CCC[C@@]2(C)C(=O)O[C@@H]([C@@H]3O)[C@@H]12
Potency [1]: inactive | Potency [2]: inactive | Potency [3]: inactive | Potency [4]: inactive | Potency [5]: inactive | Potency [6]: inactive

CC(CCC1(O)OC2CC3C4CCC5CC(O[C@@H]6O[C@H](CO)[C@@H](O)[C@H](O)[C@H]6O[C@@H]6O[C@@H](C)[C@H](O)[C@@H](O)[C@H]6O)C(O)CC5(C)C4CCC3(C)C2C1C)CO[C@@H]1O[C@H](CO)[C@@H](O)[C@H](O)[C@H]1O (stereo partly drawn)
Potency [1]: inactive | Potency [2]: inactive | activity change, negative = inhibition [3]: -2.32% [at 11.6 µM] | activity change, negative = thiol reactive [4]: 141% [at 11.5 µM] | activity, negative = inhibition [5]: 2.24% [at 11.6 µM] | redox activity (% of DA3003) [6]: 15.2% [at 11.5 µM]

C=C(C(=O)O)[C@H]1C[C@]2(C)[C@@H](O)CC[C@]23O[C@H]1C[C@@H]3C
Potency [1]: inactive | Potency [2]: inactive | Potency [3]: inactive | Potency [4]: 29.9 µM (active) | Potency [5]: inactive | Potency [6]: inactive

Cn1c(=O)n(-c2ccc(C(C)(C)C#N)cc2)c2c3cc(C#Cc4cccnc4)ccc3ncc21
Potency [1]: inactive | Potency [2]: inactive | Potency [3]: inactive | Potency [4]: inactive | Potency [5]: inactive | Potency [6]: inactive

NC(=O)c1cnc(NCCc2ccc(O)c(Cl)c2)nc1NCc1ccccc1
Potency [1]: inactive | Potency [2]: inactive | Potency [3]: inactive | Potency [4]: inactive | Potency [5]: inactive | Potency [6]: inactive

CC1OC(O[C@H]2CC[C@@]3(C)C(CC[C@]4(C)C3CC=C3C5CC(C)(C)CC[C@]5(C(=O)OC5OC(CO)C(OC6OC(COC7OCC(O)C(O)C7O)C(O)C(O)C6O)C(O)C5O)CC[C@]34C)C2(C)C)C(O)C(O)C1OC1OCC(OC2OCC(O)C(O)C2O)C(O)C1O (stereo partly drawn)
activity, negative = inhibition [1]: -21.4% [at 9.52 µM] | activity change, negative = inhibition [2]: -7.3% [at 9.73 µM] | activity change, negative = inhibition [3]: -3.25% [at 11.6 µM] | activity change, negative = thiol reactive [4]: 94.7% [at 11.5 µM] | activity, negative = inhibition [5]: 0% [at 11.6 µM] | redox activity (% of DA3003) [6]: 16.2% [at 11.5 µM]

CC1(C=O)CC[C@]2(C(=O)O[C@@H]3O[C@H](CO)[C@@H](O)[C@H](O)[C@H]3O)CC[C@]3(C)C(=CCC4[C@@]5(C)C[C@H](O)[C@H](O[C@@H]6OC[C@@H](O)[C@H](O)[C@H]6O)[C@@](C)(CO)C5CC[C@]43C)C2C1 (stereo partly drawn)
Potency [1]: inactive | Potency [2]: inactive | outcome [3]: inactive [at 11.6 µM] | activity change, negative = thiol reactive [4]: 182% [at 11.5 µM] | activity, negative = inhibition [5]: 2.01% [at 11.6 µM] | redox activity (% of DA3003) [6]: 8.25% [at 11.5 µM]

CC1=C(C(=O)O)/C(=C\CO[C@@H]2O[C@H](CO)[C@@H](O)[C@H](O)[C@H]2O)C(OC(=O)/C=C/c2ccc(O)cc2)C1 (stereo partly drawn)
Potency [1]: inactive | Potency [2]: inactive | Potency [3]: inactive | Potency [4]: 4.62 µM (active) | Potency [5]: inactive | Potency [6]: inactive

CSc1ccc(C(=O)N[C@@H]2CCCC[C@@H]2NC(=O)CNC(=O)c2cc(C(F)(F)F)ccc2NC(=O)NC(C)C)cc1
Potency [1]: inactive | Potency [2]: inactive | Potency [3]: inactive | Potency [4]: inactive | Potency [5]: inactive | Potency [6]: inactive

CCS(=O)(=O)N1CCN(c2ccc(Nc3ncc(C(N)=O)c(NC4CC4)n3)cc2)CC1
Potency [1]: inactive | Potency [2]: inactive | Potency [3]: inactive | Potency [4]: 2.99 µM (active) | Potency [5]: inactive | Potency [6]: inactive

NC[C@@](O)(c1ccc(Cl)cc1)c1ccc(-c2cn[nH]c2)cc1
Potency [1]: inactive | Potency [2]: inactive | Potency [3]: inactive | Potency [4]: inactive | Potency [5]: inactive | Potency [6]: inactive

Cc1ccccc1CN1C2=NCCN2C(=O)C2=C1CCN(Cc1ccccc1)C2
Potency [1]: inactive | Potency [2]: inactive | Potency [3]: inactive | Potency [4]: inactive | Potency [5]: inactive | Potency [6]: inactive

C=C(C)C1CCC2(C(=O)O[C@@H]3O[C@H](CO[C@@H]4O[C@H](CO)[C@@H](O)[C@H](O)[C@H]4O)[C@@H](O)[C@H](O[C@@H]4O[C@@H](C)[C@H](O)[C@@H](O)[C@H]4O)[C@H]3O)CCC3(C(=O)O)C(CCC4C5(C)CCC(O)C(C)(C)C5CCC43C)C12 (stereo partly drawn)
Potency [1]: inactive | Potency [2]: inactive | outcome [3]: inactive [at 11.6 µM] | activity change, negative = thiol reactive [4]: 301% [at 11.5 µM] | activity, negative = inhibition [5]: 0% [at 11.6 µM] | redox activity (% of DA3003) [6]: 10.3% [at 11.5 µM]

CNCc1ccc(-c2cc(-c3nc(-c4ccc(S(=O)(=O)C(C)C)cc4)cnc3N)on2)cc1
Potency [1]: inactive | Potency [2]: inactive | Potency [3]: inactive | Potency [4]: inactive | Potency [5]: inactive | Potency [6]: inactive
